# Reference: PubChem BioAssay (NCI)
# Values joined by “and” are separate entries in the source; they are usually repeats but may differ in a detail not shown here. Equal values may be shown once. About 83,000 compounds went through this panel and 20% of them were active in at least one assay; those are over-represented in the sample as a whole.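 Single-concentration screen, 48 h exposure, 96-well plates. Endpoint: percent growth. Below 10 = active.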 Values without a mark were called inactive. Active and inactive are the calls of the source. Where a SMILES comes first, the peptide text is derived from it. The star is where a group is joined. Trt = c1ccc(C(c2ccccc2)(c2ccccc2)*)cc1; Cbz = O=C(OCc1ccccc1)*
# Assays:
# Assay in all cases: NCI-60 one-dose screen, 48 h (100 = growth as untreated, 0 = no growth, -100 = all killed)
# Settings in all cases: 10 µM unless noted
# SK-MEL-2 melanoma = tested on: SK-MEL-2 melanoma
# EKVX NSCLC = tested on: EKVX NSCLC
# SN12C renal = tested on: SN12C renal
# UO-31 renal = tested on: UO-31 renal
# TK-10 renal = tested on: TK-10 renal
# ACHN renal = tested on: ACHN renal
# CAKI-1 renal = tested on: CAKI-1 renal
# A498 renal = tested on: A498 renal
# CCRF-CEM leukemia = tested on: CCRF-CEM leukemia
# MOLT-4 leukemia = tested on: MOLT-4 leukemia
Compound,growth (SK-MEL-2 melanoma),growth (EKVX NSCLC),growth (SN12C renal),growth (UO-31 renal),growth (TK-10 renal),growth (ACHN renal),growth (CAKI-1 renal),growth (A498 renal),growth (CCRF-CEM leukemia),growth (MOLT-4 leukemia)
COC(=O)C(CSC(c1ccccc1)(c1ccccc1)c1ccccc1)NC(=O)C(CC(N)=O)NC(=O)OCc1ccccc1 (stereo not drawn) (Cbz-Asn-Cys(Trt)-OMe; configuration not given here),-23% (active),36.6%,29.2%,58.4%,48.4%,28.3%,44.3%,21.1%,40.3%,3.12% (active)
Nc1ccc(SSc2ccc(N)cc2)cc1,91.6%,106%,101%,73.6%,111%,93.5%,98.5%,103%,106%,96.1%
CC1=CC(O)C2CC1C2(C)C (stereo not given),92.8%,97.7% and 104%,102% and 108%,93.8% and 73.6%,102% and 98.1%,103% and 118%,94.4% and 85.8%,91% and 92.7%,106% and 105%,91.9% and 93.3%
Cc1ccc(C(=Nc2ccccc2)N=P(c2ccccc2)(c2ccccc2)c2ccccc2)cc1,-51.8% (active),-16.8% (active),-10.1% (active),-79.6% (active),-23.4% (active),2.97% (active),-32.1% (active),-56.7% (active),-30.2% (active),1.64% (active)
O=C1NC(=O)/C(=C/C=C/c2ccccc2)S1,-6.31% (active),62.5%,50.6%,34.1%,91.8%,9.79% (active),25.5%,,,
CN1c2ccccc2C(C)(C)C12C=Cc1cc(O)ccc1O2 (stereo not given),57.5%,105%,48.7%,60.6%,80.7%,73.3%,65.9%,26%,-16.8% (active),-17.6% (active)
COC(=O)[C@@]12OC[C@]34[C@H]([C@@H](O)[C@@H]1O)[C@@]1(C)[C@H](O)C(=O)C=C(C)[C@@H]1C[C@H]3OC(=O)C(OC(C)=O)[C@@H]24 (stereo not given in full),-49.5% (active),-43.6% (active),-17.5% (active),-35.1% (active),-32.7% (active),-39.2% (active),-35.9% (active),-49.4% (active),,-41.6% (active)
Cc1ccnc(NC(c2ccccc2)c2ccc3cccnc3c2O)c1 (stereo not given),50.4%,33.5%,38.8%,14.8%,58.3%,28.5%,14.7%,77.3%,16.4%,18%
CCCCCCCCCCCCCCCC[N+](C)(CCO)Cc1cnc[nH]1 (stereo not given),-78.5% (active),38.1%,-4.78% (active),27.6%,-35.1% (active),3.11% (active),40.9%,-5.4% (active),,-77.2% (active)
Cc1ccc(NS(=O)(=O)c2ccc(C)cc2)cc1,101% and 79.6%,96.3%,105% and 99.8%,93% and 79.3%,104% and 91.5%,113% and 96.6%,90.9% and 96%,92.8% and 93.4%,92.3% and 97.2%,94% and 98.5%
O=Nc1ccccc1N=O,90.2%,88.7%,71.6%,64%,115%,84.5%,81.1%,110%,97.5%,99.9%
CCCCCCCCCCCCCCCCCCOP(=O)([O-])OC1CC[N+](C)(C)CC1,-14.6% (active),36.3% and 41.5%,19.9% and 24.9%,-5.55% (active) and -40.1% (active),-79.1% (active) and -93.8% (active),28.6% and 23.9%,-9.45% (active) and -42.7% (active),-21.6% (active) and -25.3% (active),-2.22% (active) and -53% (active),-44.9% (active) and -49.8% (active)
